From PubChem
Hits are enriched below; roughly 5.8% of the tested compounds scored in any of these assays.
FLuc inh: firefly luciferase inhibition; purified firefly luciferase, luminescence, 8 min; Potency, µM (top dose mostly 57.1 µM), usual class: inhibitors; actives 2.2% (n = 72,000); note: nearly all actives have a fitted effect of over 40% in size
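Compounds were tested as concentration series (qHTS) against purified P. pyralis luciferase with luciferin and 10 uM ATP in 50 mM imidazole pH 7.2, 50 mM KCl, 7 mM MgCl2, 0.01% Tween 20, 0.05% BSA. Luminescence was read after 8 min at ambient temperature.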
HEK293 cAMP cs: counter-screen for TSHR agonists: cAMP increase in parental HEK293; parental HEK293 CNG cAMP sensor, membrane potential fluorescence; Potency, µM (highest dose often 57.1 µM), hits mostly activators; actives 2.5% (n = 73,000); note: nearly all actives have a fitted effect of over 55% in size
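Counterscreen for endogenous-receptor signalling: CNG-channel HEK 293 cells report cAMP rise by membrane depolarization. After 60 min dye equilibration with 100 uM RO 20-1724, compounds incubated 30 min before bottom-read fluorescence at 590 nm.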
Bst PK mod: modulators of Bacillus stearothermophilus pyruvate kinase. purified pyruvate kinase, luminescence ATP production; ribose 5-phosphate activator present at AC10. Potency, µM. actives 1.2% (n = 51,000). AID 361; in the data active = potency below about 11 µM; inconclusive = mostly about 12 µM to 25 µM;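 the screen sought inhibitors and activators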
GBA mod: human lysosomal glucosylceramidase modulation; purified enzyme, resorufin glucoside fluorescence (screen aimed at inhibitors), 20 min; Potency, µM; actives 1.1% (n = 48,000); AID 360; in the data active = potency below about 15 µM; inconclusive = mostly about 16 µM to 33 µM;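 note: the screen sought inhibitors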
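Normal human glucocerebrosidase (0.2 nM final) was assayed with resorufin β-D-glucopyranoside (30 uM final) in 50mM citric acid/KH2PO4, 10mM sodium taurocholate, 0.01% tween-20, pH 5.9. Compounds were titrated; fluorescence (Ex 548, Em 600) read after 20 min at RT.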
TSHR ag: activates the human thyroid stimulating hormone receptor; P16473; Potency, µM (doses to about 57.1 µM), actives largely listed as activators; actives 0.48% (n = 73,000); HEK293-CNG-TSHR cells (CNG channel as cAMP sensor), membrane potential dye, cAMP; active = well fitted activation curve with a large enough effect in the main read-out, with a control signal flat, not every such curve was filed as active; inconclusive = small, poorly fitted or top-dose-only effect, or a change in a side signal; inactive = no such curve, though single readings can be large or run the other way; reference of the percent scale not stated here;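 note: the control signal comes from parental cells without the receptor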
Target sequence (P16473 whole entry, looked up): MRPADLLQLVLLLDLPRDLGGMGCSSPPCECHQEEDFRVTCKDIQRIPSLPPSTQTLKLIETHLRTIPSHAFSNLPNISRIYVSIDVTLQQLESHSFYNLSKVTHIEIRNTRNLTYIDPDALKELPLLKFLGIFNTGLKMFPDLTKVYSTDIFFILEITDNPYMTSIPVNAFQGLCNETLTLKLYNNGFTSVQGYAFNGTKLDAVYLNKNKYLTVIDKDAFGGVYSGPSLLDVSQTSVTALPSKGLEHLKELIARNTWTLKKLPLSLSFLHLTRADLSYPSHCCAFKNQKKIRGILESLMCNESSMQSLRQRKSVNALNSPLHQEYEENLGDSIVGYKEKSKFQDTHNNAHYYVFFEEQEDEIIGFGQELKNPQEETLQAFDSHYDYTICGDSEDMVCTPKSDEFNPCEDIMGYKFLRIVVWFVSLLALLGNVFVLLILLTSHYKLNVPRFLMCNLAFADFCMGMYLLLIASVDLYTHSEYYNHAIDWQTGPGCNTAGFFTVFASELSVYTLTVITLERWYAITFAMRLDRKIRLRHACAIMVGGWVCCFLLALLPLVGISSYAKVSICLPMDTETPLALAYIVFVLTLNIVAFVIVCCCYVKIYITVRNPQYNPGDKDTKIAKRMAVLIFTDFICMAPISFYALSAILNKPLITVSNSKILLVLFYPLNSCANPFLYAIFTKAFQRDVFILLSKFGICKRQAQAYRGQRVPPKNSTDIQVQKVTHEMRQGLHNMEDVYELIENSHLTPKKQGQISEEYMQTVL
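HEK 293 cells stably expressing TSHR and a modified CNG channel, with CNG-only parental cells as counterscreen, were preloaded 60 min at room temperature with membrane potential dye containing 100 uM RO 20-1724. Compound exposure was 30 min, and depolarization was read as fluorescence at 590 nm.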
Hits are given with their value; . = inactive; ? = inconclusive; / = no result given; ! = not active in a repeat; [ ] = dose if it differs, or a comment. Unless noted, calls come from the whole dose curve; as a rule, active = well fitted curve in the direction sought with a large enough effect; inconclusive = small, poorly fitted or top-dose-only effect, or another doubt; inactive = no such curve, though single readings can be large; an effect the other way counts as inactive or inconclusive.

SMILES | FLuc inh | HEK293 cAMP cs | Bst PK mod | GBA mod | TSHR ag
CC1(O)C(=O)C=C2C=C3CCCN3C=C2C1=O (stereo not given) | / | .[11.4 µM] | / | / | .[11.4 µM]
Cc1ccc(C(=O)Nc2ncc(Cc3ccc(F)cc3)s2)o1 | 20µM | . | / | . | .
N[C@@H]1[C@@H]2[C@@H]3C[C@H]4N(CC[C@@]14C(=O)C(=O)O)CC3=CCO[C@@H]2CC(=O)O | .[11.4 µM] | .[11.4 µM] | / | / | .[11.4 µM]
N#CC1=C(N)OC2=C(CCC/C2=C/c2ccoc2)C1c1ccoc1 (stereo not given) | . | . | . | . | 25µM
CN1/C(=C\C(=O)COc2ccc3c(c2)OCO3)C(C)(C)c2ccccc21 | . | 32µM | . | . | ?
COc1ccc(C(=O)CSc2nnc(-c3cc4ccccc4cc3O)n2Cc2ccco2)cc1 | . | ? | . | . | ?
Cc1nnc(SCc2nnc(-c3ccc(Cl)cc3)o2)n1-c1ccccc1 | . | . | 7.5 | . | .[11.4 µM]
CCOC(=O)N/N=C1/C[C@@H](O)[C@@H](O)[C@@H]2[C@@H]3C(=O)N(C[C@@H]4CCCO4)C(=O)[C@H]3CC[C@H]12 | .[11.4 µM] | .[11.4 µM] | / | / | .[11.4 µM]
N#C/C(=C\c1ccc(O)c(O)c1)C(=O)Nc1ccccc1 | 25µM! | . | / | / | .
Cc1cc(NC(=O)c2cc(-c3ccccn3)nc3ccccc23)no1 | . | . | . | . | .
C/C(CCC(=O)OC[C@@H]1O[C@H](C#Cc2ccccc2)C=C[C@@H]1Oc1ccc(C)cc1)=N/O[C@@H](C)CN1CCCCc2nc(C)c(C)cc21 | .[11.4 µM] | .[11.4 µM] | / | / | .[11.4 µM]
CC1(C)Cc2c(sc(NC(=O)c3ccc(Br)o3)c2C#N)CO1 | 10µM | / | / | / | /
CCCn1c(=O)c2ccccc2n2c(SCCOc3ccccc3)nnc12 | . | 10µM | / | . | ?
COC(=O)[C@@]1(Cc2ccc(OC)cc2)[C@H]2c3cc(C(=O)N4CCCC4)n(Cc4cc(C)n(C)n4)c3C[C@H]2CN1C(=O)c1ccccc1 | / | 13µM | / | / | ?
Nc1ncnc2c([C@@H]3O[C@@H](CO)[C@H](O)[C@@H]3O)nsc12 | .[11.4 µM] | .[11.4 µM] | / | / | .[11.4 µM]
COc1cc2ccccc2cc1C(=O)Nc1ccc(N2CCN(C)CC2)cc1 | 10µM | . | 11 | . | ?
O=c1c(-c2ccc(F)cc2)nc2cnc(N3CCNCC3)nc2n1C1CC1 | .[11.4 µM] | ? | / | / | ?
CCOC(=O)c1c(C)n(CC(O)c2ccccc2)c2ccc(O)cc12 (stereo not given) | . | . | . | . | 25µM
COc1ccc(NS(=O)(=O)c2cccc(-c3nnc4n3CCCCC4)c2)cc1 | . | ? | . | . | ?
O=C(Nc1ccc(-c2nc3ccccc3o2)cc1)C1CCCO1 (stereo not given) | 5µM | . | 6.3 | . | .
Cc1occc1C(=O)Nc1ccc2c(c1)CCC2 | 25µM | . | / | . | .
CN1CCN(CCCBr)CC1 | .[11.4 µM] | .[11.4 µM] | / | / | .[11.4 µM]
O=C(NCc1ccco1)c1cc2ccccc2c(=O)o1 | . | . | . | . | .
C[N+](C)(C)CCC(=O)c1cccc2ccccc12 | . | ? | / | / | ?
O=C(Nc1ccc(Oc2ccccc2)cc1)C1CCCO1 (stereo not given) | . | . | / | / | .
SMILES | FLuc inh | HEK293 cAMP cs | Bst PK mod | GBA mod | TSHR ag
CCOc1cccc(-c2nc3cc(C)ccc3o2)c1 | 7.9µM | . | / | / | /
Cc1nc2sc3c(c2c2nc(-c4ccco4)nn12)CCCC3 | . | 32µM | . | . | ?
N[C@@H]1C=CC=C(C(=O)O)C1 | . | . | / | / | /
COCC(=O)N1CCC2(CC1)CCN(c1ccc(-c3ccccc3)cc1)CC2 | .[11.4 µM] | . | / | / | .
Cc1ccc(NC(=O)N(Cc2ccc3c(c2)OCO3)Cc2cc3cc4c(cc3[nH]c2=O)OCCO4)cc1 | . | . | . | . | .
CC(CO)(CO)Nc1ncnc2ccccc12 | .[11.4 µM] | .[11.4 µM] | / | / | .[11.4 µM]
COc1ccc(NC(=O)CSc2nnc(-c3ccccc3Cl)n2Cc2ccco2)c(OC)c1 | . | 20µM | . | . | ?
CC1CCc2cc(F)ccc2N1C(=O)c1ccc2c(c1)OCO2 (stereo not given) | . | . | . | . | 25µM
O=c1cnn(-c2ccccc2)c(-c2ccccc2)c1 | 13µM | . | / | . | .
COc1ccccc1Nc1nc(N)nc(CN2CCC(Cc3ccccc3)CC2)n1 | . | . | . | 0.93 | .
CCN(CC)c1nc(Nc2ccccc2)nc(Oc2ccc(=O)[nH]n2)n1 | . | . | . | . | .
O=c1c(CCc2ccccc2)nc2cnc(N3CCNCC3)nc2n1-c1ccccc1 | .[11.4 µM] | . | / | / | .
O=C(Nc1ccc2c(c1)nc1n2CCOC1)c1ccco1 | 16µM | . | ? | ? | .
CC(=O)N1CCN(c2ccc(NCc3ccccc3)cc2)CC1 | . | . | . | 13 | .
Cn1nc(OCCOc2ccccc2)ccc1=O | . | . | / | / | .
Cc1occc1C(=O)Nc1ccc2c(c1)OCCO2 | 20µM | . | . | . | .
CCOC(=O)OCC1OC(c2cc(C)cc(C)c2)C=CC1OC(=O)OCC (stereo not given) | / | .[11.4 µM] | / | / | .[11.4 µM]
O=C(Nc1ccccc1)N1CC2(CCN(C(=O)c3cc(C(F)(F)F)cc(C(F)(F)F)c3)CC2)C1 | .[11.4 µM] | . | / | / | .
Fc1ccc(-c2nc3n(c2-c2ccncc2)CCS3)cc1 | / | . | / | / | .
O=S(=O)(c1ccccc1)N1CCC2(CCN(Cc3ccccc3)CC2)CC1 | .[11.4 µM] | . | / | / | .
CCCC(=O)Nc1ccc(-c2nc3cc(C)ccc3o2)cc1 | 4µM | . | 5.3 | . | .
COc1ccc2[nH]cc(CCNc3ncncc3-c3cccc(NS(C)(=O)=O)c3)c2c1 | .[2.29 µM] | . | / | / | .
Cn1c(SCc2nc3ccccc3s2)nnc1-c1cccs1 | . | . | . | . | .
Cc1noc(C)c1CSc1nc2ccccc2c(=O)n1-c1ccccc1 | . | 10µM | . | . | ?
CS(=O)(=O)Nc1cccc(-c2ccc3ncnc(NCc4cccs4)c3c2)c1 | .[2.29 µM] | . | / | / | .
SMILES | FLuc inh | HEK293 cAMP cs | Bst PK mod | GBA mod | TSHR ag
COC(=O)[C@@]1(Cc2ccc(OC)cc2)[C@H]2c3cc(C(=O)N4CCCC4)n(CCO)c3C[C@H]2CN1C(=O)c1ccccc1 | / | . | / | / | .
COCCCn1c(SCC(=O)OC2CCCCC2)nnc1-c1ccco1 | 25µM | . | / | . | .
Brc1ccc2c(c1)c1nc3ccccc3nc1n2CCN1CCOCC1 | . | . | / | / | .
Cc1cc(/C=N/n2cnnc2)c(C)n1-c1cccc(Cl)c1 | . | . | / | / | 25µM
CCn1cc(SCC(=O)Nc2cc(C)on2)c2ccccc21 | . | . | / | / | .[11.4 µM]
Oc1ccc([C@@H]2CNCc3sccc32)cc1O | . | 32µM | / | / | ?
Cc1cc(NC(=O)c2cc(-c3ccncc3)nc3c(C)cccc23)no1 | . | 32µM | . | . | ?
COc1ccc(-n2c(C)cc(C(=O)CSc3nn4c(=O)c(C(C)(C)C)nnc4s3)c2C)cc1 | 2µM | . | . | . | .
O=C(NCc1ccccc1)c1c[nH]c2ccc(S(=O)(=O)Nc3ccc4c(c3)OCCO4)cc2c1=O | . | . | . | ? | .
O=C(CSc1nnc(-c2cccs2)n1-c1ccccc1)NCc1ccc2c(c1)OCO2 | . | . | . | . | /
